{"source": "PubChem BioAssay AID2502", "about": "(National Center for Advancing Translational Sciences (NCATS), 2010)", "note": "Where “and” joins values, the source holds several entries; their conditions need not be identical. Equal entries are not always repeated. Inconclusive results are not listed. Unmarked numbers belong to inactive results. Calls come from the whole dose curve; as a rule, active = well fitted curve in the direction sought with a large enough effect; inconclusive = small, poorly fitted or top-dose-only effect, or another doubt; inactive = no such curve, though single readings can be large or run the other way.", "data": [{"experiment": "Confirmatory Assay for Inhibitors of Human Galactokinase (GALK): Phenol-HRP redox assay counterscreen for probe SAR", "conditions": "Phenol red-HRP H2O2 redox cycling, absorbance 600 nm", "from_the_text": "NIH Molecular Libraries Probe Production Centers Network [MLPCN] NIH Chemical Genomics Center [NCGC] MLPCN Grant: R03 MH085689-01 Assay Submitter (PI): Kent Lai (University of Utah School of Medicine, 50 N Mario Capecchi Drive, Salt Lake City, UT 84132) NCGC Assay Overview: One mM dithiothreitol (DTT) was used as a reducing agent to maintain the galactokinase (GALK) enzyme in its active form in the GALK qHTS screen (AID: 1868). However, it has been shown that in the presence of DTT a number of compounds also undergo redox recyling, generating a significant amount of H2O2 that can oxidize crucial cysteine residues in the enzyme, leading to and a false-positive result. To evaluate and flag redox recycling compounds for compounds re-acquired from the qHTS screen, an endpoint colorimetric assay developed by Johnston et al. was adopted and optimized for a 1536-well plate format. In brief, the assay detects the presence of H2O2 by following the change in absorbance at 600 nm due to oxidation of phenol red (Sigma, cat# 114537) catalyzed by horseradish peroxidase (HRP; Invitrogen). A stop reagent, 1N NaOH was added prior to reading the absorbance. DMSO and different concentrations of hydrogen peroxide (Sigma, cat# 216763) in the GALK buffer were used as negative and positive controls respectively.\nNCGC Assay Protocol Summary: Two uL/well of GALK buffer (20mM HEPES pH8.0, 5 mM MgCl2, 60 mM NaCl, 1 mM DTT, 0.01% BSA final concentration) was dispensed into a 1536-well assay plates (Greiner, black clear bottom plates) with Aurora Discovery BioRAPTR Flying Reagent Dispenser (FRD; Beckton-Dickenson). Compound and control solutions (23 nL each) were transferred to the assay plate in their respective wells using Kalypsys pin tool equipped with a 1536-pin tool head and incubated at room temperature for 30 min. Presence of H2O2 produced by redox cycling compounds was detected by adding 2 uL/well phenol red - HRP detection reagent ([…] phenol red in 1x Hanks Balanced Salt Solution, 25 U/mL HRP final concentrations). After 15 min of room temperature incubation, the reaction was stopped by adding 2 uL/well 1N NaOH and incubated for an additional 1 hr at room temperature. The absorbance at 600 nm was measured using the ViewLux plate reader (Perkin Elmer, Waltham, MA) with 6000 light energy, 2 sec exposure, and 2x binning instrument settings.", "values": [{"smiles": "O=C1CCCC2=C1C1(CCCC1)N=C(Nc1nc3ccccc3o1)N2", "max response": "-5.8% and 7.13%"}, {"smiles": "CC1(C)CC(=O)C2=C(C1)NC(Nc1nc3ccccc3o1)=NC2c1ccccc1", "note": "(stereo unspecified)", "max response": "4.41%"}, {"smiles": "O=C1CCCC2=C1C(c1ccccc1Cl)N=C(Nc1nc3ccccc3o1)N2", "note": "(stereo unspecified)", "max response": "1.07%"}, {"smiles": "COc1ccccc1C1N=C(Nc2nc3ccccc3o2)NC2=C1C(=O)CC(C)(C)C2", "note": "(stereo unspecified)", "max response": "-7.36%"}, {"smiles": "O=C1CCCC2=C1C1(CCCC1)N=C(Nc1nc3cc(-c4ccccc4)ccc3o1)N2", "max response": "-17.5%"}, {"smiles": "O=C1CCCC2=C1[C@@]1(CCC(c3ccccc3)C1)N=C(Nc1nc3ccccc3o1)N2", "note": "(stereo partly specified)", "max response": "-22.7%"}, {"smiles": "O=C1CCCC2=C1C1(CCCC1)N=C(Nc1nc3ccccc3n1Cc1ccccc1)N2", "max response": "-7.8%"}, {"smiles": "O=C1CCC2=C1C(c1ccccc1Cl)N=C(Nc1nc3ccccc3o1)N2", "note": "(stereo unspecified)", "max response": "4.53%"}, {"smiles": "O=C1CCCC2=C1C1(CCOCC1)N=C(Nc1nc3ccccc3o1)N2", "max response": "-7.41%"}, {"smiles": "Cc1ccc(C2N=C(Nc3nc4ccccc4o3)NC3=C2C(=O)CC(C)(C)C3)cc1", "note": "(stereo unspecified)", "max response": "0.33%"}, {"smiles": "O=C1CC(c2ccccc2)CC2=C1C1(CCCC1)N=C(Nc1nc3ccccc3o1)N2", "note": "(stereo unspecified)", "max response": "-23.7%"}, {"smiles": "O=C1CCCC2=C1C1(CCCC1)N=C(Nc1nc3cc(Cl)ccc3o1)N2", "max response": "-6.87%"}, {"smiles": "COc1cccc(C2N=C(Nc3nc4ccccc4o3)NC3=C2C(=O)CC(C)(C)C3)c1", "note": "(stereo unspecified)", "max response": "-7.9%"}, {"smiles": "O=C1CCCC2=C1C1(CCCC1)N=C(Nc1nc3cc(Br)ccc3o1)N2", "max response": "-13.4%"}, {"smiles": "O=C1CCCC2=C1C1(CCCC1)N=C(Nc1nc3cc4ccccc4cc3o1)N2", "max response": "-24.7%"}, {"smiles": "O=C1CCCC2=C1C1(CCCOC1)N=C(Nc1nc3ccccc3o1)N2", "note": "(stereo unspecified)", "max response": "1.73%"}, {"smiles": "Cc1ccc2nc(NC3=NC4(CCCC4)C4=C(CCCC4=O)N3)oc2c1", "max response": "-9.86%"}, {"smiles": "CC1(C)CC(=O)C2=C(C1)NC(Nc1nc3ccccc3o1)=NC21CCCC1", "max response": "-0.364%"}, {"smiles": "CC1(C)CC(=O)C2=C(C1)NC(Nc1nc3ccccc3o1)=NC2c1cccc(Cl)c1", "note": "(stereo unspecified)", "max response": "-8.98%"}, {"smiles": "Cc1ccc2oc(NC3=NC4(CCCC4)C4=C(CCCC4=O)N3)nc2c1", "max response": "-13.5%"}, {"smiles": "O=C1CCCC2=C1C1(CCC1)N=C(Nc1nc3ccccc3o1)N2", "max response": "-2.94%"}, {"smiles": "Cn1c(NC2=NC3(CCCC3)C3=C(CCCC3=O)N2)nc2ccccc21", "max response": "-10.7%"}, {"smiles": "CCC1CCC2(C1)N=C(Nc1nc3ccccc3o1)NC1=C2C(=O)CCC1", "note": "(stereo unspecified)", "max response": "9.72% [middle of 5 runs]"}, {"smiles": "CC1CCC2(C1)N=C(Nc1nc3ccccc3o1)NC1=C2C(=O)CCC1", "note": "(stereo unspecified)", "max response": "2.86%"}, {"smiles": "O=C1CCCC2=C1C1(CCSCC1)N=C(Nc1nc3ccccc3o1)N2", "max response": "3.32%"}, {"smiles": "O=C1CC(c2ccccc2)CC2=C1C1(CCCCC1)N=C(Nc1nc3ccccc3o1)N2", "note": "(stereo unspecified)", "max response": "-19.3%"}, {"smiles": "O=C1CCCC2=C1C1(CCCCC1)N=C(Nc1nc3ccccc3o1)N2", "max response": "-4.16%"}, {"smiles": "Cc1nc(Nc2nc3ccccc3o2)nc2c1C(=O)CC(C)(C)C2", "max response": "-9.62%"}, {"smiles": "O=C1CCC2=C1C1(CCCC1)N=C(Nc1nc3ccccc3o1)N2", "max response": "-0.733%"}, {"smiles": "O=C1CCCC2=C1C1(CCSC1)N=C(Nc1nc3ccccc3o1)N2", "note": "(stereo unspecified)", "max response": "9.11%"}, {"smiles": "CC1(C)CC(=O)C2=C(C1)NC(Nc1nc3ccccc3o1)=NC2c1cccnc1", "note": "(stereo unspecified)", "max response": "-12.6%"}, {"smiles": "CC1(C)CC(=O)C2=C(C1)NC(Nc1nc3ccccc3o1)=NC2c1ccccc1Cl", "note": "(stereo unspecified)", "max response": "-4.5%"}, {"smiles": "O=C1CCCC2=C1C(c1ccc(Cl)cc1)N=C(Nc1nc3ccccc3o1)N2", "note": "(stereo unspecified)", "max response": "2.22%"}, {"smiles": "O=C1CCCC2=C1C1(CCS(=O)(=O)C1)N=C(Nc1nc3ccccc3o1)N2", "note": "(stereo unspecified)", "max response": "7.09%"}, {"smiles": "COc1ccc(C2N=C(Nc3nc4ccccc4o3)NC3=C2C(=O)CC(C)(C)C3)cc1", "note": "(stereo unspecified)", "max response": "-4.13%"}, {"smiles": "CC1(C)N=C(Nc2nc3ccccc3o2)NC2=C1C(=O)CCC2", "max response": "-7.6%"}]}]}
